High-throughput results from PubChem.
Hits are enriched below; roughly 15% of the tested compounds scored in any of these assays.
TDP1 cell CPT = growth inhibition of DT40 Tdp1-/-;hTDP1 cells with camptothecin (screen for TDP1 inhibitors); Potency, µM (doses to about 46.2 µM), for the others: at the top dose activity change, negative = growth inhibition, hits mostly inhibitors; 420,000 compounds, 12% hits; chicken DT40 Tdp1-/-;hTDP1 cells + 20 nM CPT, ATP luminescence, 48 h; further: nearly all actives have a fitted effect of over 55% in size
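Chicken DT40 Tdp1-/- cells complemented with human TDP1, 400 cells/well, exposed to compounds plus 20 nM camptothecin for at least 48 h at 37 C; viability read as ATP content by CellTiter-Glo luminescence.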
DT40 TDP1 no CPT = qHTS for Inhibitors of human tyrosyl-DNA phosphodiesterase 1 (TDP1): qHTS in cells in absence of CPT; AID 686978, 2013; DT40 Tdp1-/- hTDP1 cells, no CPT, ATP luminescence, 48 h; 420,000 compounds, 15% hits; Potency, µM (titrated, usually from 46.2 µM), without a hit: top-dose activity change, negative = growth inhibition, usual class: inhibitors; further: nearly all actives have a fitted effect of over 55% in size
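A cellular qHTS used chicken DT40 cells lacking endogenous Tdp1 but carrying stably transfected human TDP1. Compounds were applied without camptothecin, and cell growth kinetics were judged by ATP-dependent luminescence after ≥48 hr.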
RORgamma inh = ROR gamma (mouse) transcription inhibition; Potency, µM (doses to about 53.6 µM), for the others: at the top dose activity change, negative = inhibition, most hits filed as inhibitors; 310,000 compounds, 5.4% hits; Drosophila S2 Gal4-RORgamma UAS-luciferase reporter, 20 h; P51450; further: nearly all actives have a fitted effect of over 60% in size
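Compounds are pin-transferred onto Drosophila Schneider cells expressing a copper-inducible Gal4–ROR gamma transactivation domain fusion. After 1 hr, copper sulfate is added to 700 uM final; luciferase is read 20 hr later.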
ALOX12 inh = inhibitors of human 12S-lipoxygenase ALOX12. P18054. purified 12hLO, xylenol orange hydroperoxide absorbance. Potency, µM (doses to about 108 µM), without a hit: at the top dose activity change, negative = inhibition, actives largely listed as inhibitors. 580,000 compounds, 1.1% hits. AID 1671190
Target sequence (P18054 whole entry, looked up): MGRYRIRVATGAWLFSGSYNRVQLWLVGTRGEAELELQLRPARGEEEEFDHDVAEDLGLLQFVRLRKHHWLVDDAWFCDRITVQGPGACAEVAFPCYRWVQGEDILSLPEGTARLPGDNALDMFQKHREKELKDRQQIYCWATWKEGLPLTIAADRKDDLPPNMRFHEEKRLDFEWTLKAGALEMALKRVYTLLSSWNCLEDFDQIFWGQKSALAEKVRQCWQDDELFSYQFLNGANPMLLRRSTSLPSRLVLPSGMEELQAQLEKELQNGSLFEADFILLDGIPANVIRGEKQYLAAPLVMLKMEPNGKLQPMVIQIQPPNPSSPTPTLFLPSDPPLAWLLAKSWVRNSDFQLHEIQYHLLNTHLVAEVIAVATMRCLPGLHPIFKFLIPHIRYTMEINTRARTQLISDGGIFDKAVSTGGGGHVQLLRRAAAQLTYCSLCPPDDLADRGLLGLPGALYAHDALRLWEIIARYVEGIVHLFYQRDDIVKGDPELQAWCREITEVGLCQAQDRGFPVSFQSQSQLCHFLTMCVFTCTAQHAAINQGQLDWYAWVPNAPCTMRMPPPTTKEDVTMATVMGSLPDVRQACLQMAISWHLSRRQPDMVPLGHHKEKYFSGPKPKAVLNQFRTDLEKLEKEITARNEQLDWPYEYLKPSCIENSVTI
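Purified human 12hLO at 150 nM in 25 mM Hepes, 0.01% Triton X-100, pH 7.0, preincubated 15 min at room temperature with compound. Reaction started with 40 uM arachidonic acid, 30 min at room temperature. Hydroperoxide measured by Fe-xylenol orange, 573/405 nm absorbance ratio.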
VP16 counter = Gal4-VP16 reporter inhibition counter-screen; Potency, µM (titrated, usually from 53.6 µM), inactives show top-dose activity, negative = inhibition, hits mostly inhibitors; 310,000 compounds, 3.5% hits; Drosophila S2 Gal4-VP16 UAS-luciferase, luminescence, 20 h;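 further: Gal4-VP16 expression switched on by copper sulfate through the metallothionein promoter; nearly all actives have a fitted effect of over 50% in size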
ELG1 repair inh = ELG1-dependent DNA repair inhibition | HEK293T ELG1-luciferase reporter, luminescence, 16 h; DNA damage induced by 5-fluorouridine | Potency, µM (doses to about 46.1 µM), inactives show at the top dose activity change, negative = inhibition, most hits filed as inhibitors | 330,000 compounds, 2.3% hits; further: nearly all actives have a fitted effect of over 55% in size
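Cells (2,000 per well) received 5-fluorouridine plus test compound or DMSO and were incubated 16 hr at 37 °C, 5% CO2. Luciferase activity was read by luminescence 30 min after ONE-Glo addition; signal suppression marked inhibition of damage-induced ELG1 function.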
* marks the source's active call; other numbers are inactive results; ? = inconclusive; nt = not tested or not shown; [ ] = another dose, or the depositor's remark. The call rests on the fitted dose curve; in most records, active means well fitted curve in the direction sought with a large enough effect; inconclusive means small, poorly fitted or top-dose-only effect, or another doubt; inactive means no such curve, though single readings can be large; an effect the other way counts as inactive or inconclusive. On the % scale 0 is the no-effect control and ±100 the full control effect; potency means the concentration at half of the fitted maximal effect.

SMILES	TDP1 cell CPT	DT40 TDP1 no CPT	RORgamma inh	ALOX12 inh	VP16 counter	ELG1 repair inh
CCN1CCCC1CNC(=O)c1cnn(-c2nccc(-c3cc4ccccc4o3)n2)c1C1CC1 (configuration not stated)	?	4.1µM*	nt	21%	nt	nt
O=C(CCCN1C(=O)/C(=C/c2cccc(Br)c2)SC1=S)NCCCN1CCOCC1	26µM*	?	10µM*	?	0%	?
COC(=O)N/N=C/c1cn(CCOc2cccc(OC)c2)c2ccccc12	?	21µM*	24%	0%	0%	-14%
Cc1oc(-c2cccc3ccccc23)nc1CN1CCC[C@H]1CO	-24%	-25%	7.1µM*	-7%	?	10%
CCn1c2ccccc2c2cc(/C=C(/C#N)C(N)=S)ccc21	?	16µM*	nt	?	nt	nt
COc1cc(N/N=C/c2ccc(N(C)C)cc2)ncn1	-30%	?	?	14%	?	?
Cc1ccc(-n2c(SCC(=O)NCc3ccccc3)nc3n[nH]c(C)c3c2=N)cc1Cl	4.1µM*	2.3µM*	nt	-12%	nt	nt
COCCN(Cc1cc2cccc(C)c2[nH]c1=O)C(=O)c1ccccc1	-12%	-2%	-23%	0%	-3%	1%
CCOc1cc2c(C#N)c(N3CCNCC3)nc(N)c2c(N)n1	-4%	-15%	1%	0%	3%	7%
Cc1ccc(/C=N/NC(=O)CSc2nnc(-c3ccc(Cl)cc3)n2-c2ccc(Cl)cc2)o1	23µM*	?	-30%	-6%	?	?
COc1cccc([S+](=O)([O-])N2CCC3(C2)C(=O)N(Cc2ccccc2)c2ccccc23)c1 (configuration not stated)	nt	nt	nt	23%	nt	nt
COc1ccc(C(=O)N(Cc2ccccc2)Cc2cc3cc4c(cc3[nH]c2=O)OCCO4)cc1	11µM*	11µM*	-4%	5%	-4%	17%
CSCCC(NC(=O)COc1ccccc1)C(=O)N(C)Cc1c(F)cccc1Cl (configuration not stated)	21µM*	12µM*	nt	-19%	nt	nt
C/C(=N\Nc1ncc(Cl)cc1Cl)c1ccc(N2CCOCC2)cc1	?	?	5µM*	-9%	?	6%
Cc1ccc(-c2csc(Nc3ccc(C(=O)O)cc3)[n+]2Cc2ccccc2)cc1	-24%	?	8%	-4%	2%[10 µM]	-24%
CCc1ccc(NC(=O)c2cc(S(=O)(=O)N3CCCCC3)c[nH]2)cc1	nt	nt	nt	-12%	nt	nt
CC(C)NC(=O)CON=C1c2ccccc2-c2ccccc21	nt	nt	nt	9%	nt	nt
O=C(Nc1ccccc1)c1cnc2n1CCN(Cc1ccc3c(c1)CCO3)CC2	nt	nt	nt	-2%[176 µM]	nt	nt
COc1ccc(C(=O)N2CCCC(c3nc(-c4ccccc4)no3)CCNC(=O)CC2)c(OC)c1 (configuration not stated)	nt	nt	nt	-6%	nt	nt
Cc1ccc(Cc2c(C)nc3nc(SCC(=O)NC(C)c4ccccc4)nn3c2C)cc1 (configuration not stated)	?	?	nt	1%	nt	nt
COc1ccccc1OCC(=O)OC/C(O)=C(\C#N)c1nc2ccccc2[nH]1	?	?	11%	1%	-5%	?
O=C(Cn1ncn2c(cc3ccccc32)c1=O)NCCCc1ccccc1	-15%	-8%	-19%	nt	-10%	8%
CSc1ccc(C)c(C(=O)NC2CCCCC2)c1	nt	nt	nt	16%	nt	nt
CCOC(=O)N1CCN(C(=O)c2oc3ccc(S(=O)(=O)N(CC)CC)cc3c2C)CC1	?	?	-14%	?	-3%	12µM*
CCN(CC)c1ccc(NC(=O)c2cnn3c(C(F)F)cc(-c4ccccc4)nc23)cc1	?	13µM*	nt	?	nt	nt
SMILES	TDP1 cell CPT	DT40 TDP1 no CPT	RORgamma inh	ALOX12 inh	VP16 counter	ELG1 repair inh
COCCN(CCOC)S(=O)(=O)c1ccc(C(=O)Nc2nnc(C3CC3)o2)cc1	-5%	-8%	4.5µM*	-14%	3.5µM*	7%
CCOc1ccc(S(=O)(=O)c2c(C(=O)c3ccccc3)cnc3cc4c(cc23)OCCO4)cc1	?	10µM*	33%	0%	3%	3%
COC(=O)C1=C(O)C2(C(=O)O)CC(C(=O)OC)=C(O)C(C(=O)O)(C1)C2	3%	10µM*	1%	-38%	6%	14%
CC1=CC(C)C2COC(c3ccc[n+](C)c3)C1C2C (configuration not stated)	8.2µM*	8.2µM*	2%	?	5%	-3%
CC(C)(C)c1ccc(S(=O)(=O)NCCN2CCOCC2)cc1	-21%	-24%	nt	?	nt	nt
COc1ccc(-c2c(C#Cc3ccsc3)c3cc(-c4cccc5[nH]ccc45)ccc3n2C)cc1	?	18µM*	nt	2%	nt	13%
CC(=O)NNc1nc(-c2ccccc2)c2cc(Cl)ccc2n1	-20%	-23%	nt	1%	nt	nt
Cc1cccc(C(=O)Nc2c3c(nn2-c2ccc(Cl)cc2)CS(=O)(=O)C3)c1	-19%	-26%	nt	-27%	nt	nt
CC(C)(C)c1cc(C(=O)NNc2cc(C(F)(F)F)ccc2Cl)n(Cc2ccccc2)n1	?	21µM*	?	21%	8.9µM*	?
Cc1[nH]c2ccccc2c1CN1CCc2ccccc2C1	10µM*	12µM*	11µM*	?	?	?
Cn1cccc1C(=O)N1CCC2(CC1)CCN(C(c1ccccc1)c1ccccc1)CC2	?	15µM*	-13%	4%[57.4 µM]	0%	nt
Cc1ccc(-c2cc(C(=O)OC(C)C(N)=O)c3ccccc3n2)cc1 (configuration not stated)	nt	nt	nt	-5%	nt	nt
Oc1ccc2ccccc2c1/C=N/Nc1nnc(-c2ncc[nH]2)c2ccccc12	5.2µM*	5.2µM*	0.25µM*	?	0.25µM*	?
Cn1cc(C(=O)NCCNC(=O)CC2CCCCC2)c2ccccc21	nt	nt	nt	5%	nt	nt
O=C/C=C/c1c(-c2ccccc2)cc2oc3ccccc3cc1-2	?	18µM*	?	?	?	-2%
COc1ccccc1C(=O)NCCn1cc(SCC(=O)NCC2CCCO2)c2ccccc21 (configuration not stated)	?	?	16%	-4%	-2%	?
Cc1ccc(NC(=O)CN2CCN(S(=O)(=O)c3ccc(F)cc3)CC2)cc1C	?	-28%	nt	-6%	nt	-6%
CC(=O)Nc1ccc(NC(=O)c2cc(-c3cc(F)ccc3OCC3CCCO3)n[nH]2)cc1 (configuration not stated)	?	?	nt	-6%	nt	nt
